# Compound activity from PubChem.
# Rows were chosen to be rich in hits. Some 1.3% of all compounds tested hit in one or more screens of this group.
# Glioma ERSR ind = qHTS for Inducers of the Endoplasmic Reticulum Stress Response (ERSR) in Human Glioma: qHTS. U87-MG GRP78 promoter luciferase reporter, 16 h. AID 602332, 2012. Potency, µM, inactives show at the highest dose activation, usual class: activators. actives 0.02% (n = 420,000); note: potency is the fitted concentration of half-maximal effect; series mostly up to about 76 µM; % of control where 0% means no effect; nearly all actives have a fitted effect of over 35% in size
#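 Stably transfected U87-MG glioma cells carrying a GRP78-based luciferase sensor; 16 h compound incubation. Luminescence end-point read 10 min after Bright-Glo addition at room temperature.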
# PI5P4K alpha inh = qHTS for Inhibitors of phosphatidylinositol 5-phosphate 4-kinase (PI5P4K). actives 1.2% (n = 330,000). PI5P4Kalpha enzyme, ADP-Glo luminescence, 60 min; active compounds read low. Phosphatidylinositol 5-phosphate 4-kinase type-2 alpha (Homo sapiens), P48426. max response, %; active = max response of -50% or lower; inconclusive = between -30% and -50%; inactive = -30% or higher; note: value at the top dose of about 77 µM; % is set by controls: 0 for no effect and ±100 for the full control effect
# Target sequence (P48426 whole entry, looked up): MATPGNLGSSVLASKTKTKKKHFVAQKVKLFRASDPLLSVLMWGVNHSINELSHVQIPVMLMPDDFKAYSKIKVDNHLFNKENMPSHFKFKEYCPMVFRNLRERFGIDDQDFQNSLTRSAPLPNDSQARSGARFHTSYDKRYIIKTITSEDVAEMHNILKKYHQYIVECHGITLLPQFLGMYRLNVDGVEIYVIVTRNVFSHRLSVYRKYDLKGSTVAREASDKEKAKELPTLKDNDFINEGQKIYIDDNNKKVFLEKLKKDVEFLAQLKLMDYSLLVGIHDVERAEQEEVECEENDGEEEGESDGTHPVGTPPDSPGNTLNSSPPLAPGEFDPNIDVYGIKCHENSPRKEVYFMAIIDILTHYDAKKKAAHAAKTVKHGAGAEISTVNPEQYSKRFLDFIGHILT
#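 Enzyme plus substrate dispensed, test compounds pinned in, then ATP (5 microM final) added. After 60 min at RT, ADP-Glo reagent 1 for 45 min and reagent 2 for 30 min preceded luminescence imaging.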
# WRN inhibitor = qHTS for Inhibitors of WRN Helicase | WRN helicase unwinding, fluorescent forked duplex, kinetic | Potency, µM (doses to about 114 µM), for inactives: at the top dose activity change, negative = inhibition, actives largely listed as inhibitors | actives 0.46% (n = 360,000); note: potency is the fitted concentration of half-maximal effect; % is set by controls: 0 for no effect and ±100 for the full control effect; nearly all actives have a fitted effect of over 55% in size
#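 Screening of the MLSMR collection measured strand separation of a quenched forked DNA duplex (100 nM) by 20 nM WRN with 2 mM ATP, all final. Compounds were preincubated with enzyme 15 min at room temperature.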
# Pin1 inh = qHTS Assay to Find Inhibitors of Pin1; AID 504891, 2011; actives 0.009% (n = 390,000); Pin1 FP peptide displacement, HiFluor488, 10 min; Peptidyl-prolyl cis-trans isomerase NIMA-interacting 1 (Homo sapiens), Q13526; Potency, µM (highest dose often 115 µM), for inactives: top-dose activity, negative = inhibition, most hits filed as inhibitors; active = well fitted inhibition curve with a large enough effect in the polarisation, with a control signal flat, not every such curve was filed as active; inconclusive = small, poorly fitted or top-dose-only effect, or effect the other way, or a change in a side signal; inactive = no such curve, though single readings can be large or run the other way; the % refers to the polarisation; note: potency is the fitted concentration of half-maximal effect; % is set by controls: 0 for no effect and ±100 for the full control effect
# PGK inhibitor = qHTS Assay to Find Inhibitors of Phosphoglycerate Kinase | PGK/GAPDH coupled, Kinase-Glo luminescence, 60 min | Potency, µM (top dose mostly 57.5 µM), for inactives: top-dose activity change, negative = inhibition, hits mostly inhibitors | actives 0.043% (n = 380,000); note: potency is the fitted concentration of half-maximal effect; % is set by controls: 0 for no effect and ±100 for the full control effect; nearly all actives have a fitted effect of over 60% in size
#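 Luminescent ATP detection (Kinase-Glo Plus) follows a 60-minute room-temperature incubation, with wells lacking PGK as controls. Buffer: 100 mM TEA (pH 7.6), 5 mM MgCl2, 0.01% Tween-20. Coupling enzyme GAPDH (100 nM final) supplies unstable 1,3-BPG in-well.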
# FEN1 inh = qHTS Assay for the Inhibitors of Human Flap endonuclease 1 (FEN1). Potency, µM (top dose mostly 114 µM), inactives show top-dose activity change, negative = inhibition, most hits filed as inhibitors. P39748. actives 0.35% (n = 390,000). Recombinant FEN1 flap cleavage, fluorescence, 15 min; note: potency is the fitted concentration of half-maximal effect; % is set by controls: 0 for no effect and ±100 for the full control effect; nearly all actives have a fitted effect of over 65% in size
# Target sequence (P39748 whole entry, looked up): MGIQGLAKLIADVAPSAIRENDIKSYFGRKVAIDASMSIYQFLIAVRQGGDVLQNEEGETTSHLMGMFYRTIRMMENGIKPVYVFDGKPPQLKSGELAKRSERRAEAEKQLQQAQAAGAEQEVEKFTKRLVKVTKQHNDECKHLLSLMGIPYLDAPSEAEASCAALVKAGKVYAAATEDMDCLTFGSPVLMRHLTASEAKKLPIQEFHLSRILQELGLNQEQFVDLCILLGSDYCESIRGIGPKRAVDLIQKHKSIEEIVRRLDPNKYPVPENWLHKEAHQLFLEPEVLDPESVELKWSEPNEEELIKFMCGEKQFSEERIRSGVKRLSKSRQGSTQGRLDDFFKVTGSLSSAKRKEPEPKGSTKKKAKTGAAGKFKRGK
#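 In this screen, 50 nM flap DNA substrate was added to 10 nM FEN1 pretreated with compound for 15 min at room temperature; cleavage was followed with reads at 0 and 15 min, and Hill fitting gave concentration–response parameters.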
# Numbers without * were called inactive; i = inactive; ? = inconclusive; · = no result shown; ! = not confirmed by another sample; [ ] = dose if it differs, or a comment. Unless noted, calls come from the whole dose curve; as a rule, active = well fitted curve in the direction sought with a large enough effect; inconclusive = small, poorly fitted or top-dose-only effect, or another doubt; inactive = no such curve, though single readings can be large; an effect the other way counts as inactive or inconclusive.
SMILES,Glioma ERSR ind,PI5P4K alpha inh,WRN inhibitor,Pin1 inh,PGK inhibitor,FEN1 inh
CCOC(OCC)c1nc(N)[nH]c(=O)c1CCCCc1ccccc1,-4.5%,-51.7*,-5.4%,7.5%,-6.0%,-1.3%
CCOc1ccc2[nH]c3c(N4CCN(C(=O)c5ccco5)CC4)ncnc3c2c1,-1.0%,?,-18.6%,-0.9%,-11.1%,?
CC1=NN(C(N)=S)C(=O)C1N=Nc1c(Cl)cc([N+](=O)[O-])cc1Cl (stereo not given),-1.5%,-57.0*,-19.2%,-5.0%,-10.9%,-4.2%
COC(=O)CSC1=C(C#N)C(=O)NC(c2ccccc2)S1 (stereo not given),-8.3%,-55.7*,-1.5%,1.4%,-0.5%,-0.2%
Cc1cc([N+](=O)[O-])nn1CC(=O)Nc1cccc2nonc12,-6.0%,-73.4*,-24.1%,2.6%,-0.9%,-8.7%
Cc1ccccc1Cc1nc2cccnc2n1C1CCN(C(=O)CC2NC(=O)c3ccccc32)CC1 (stereo not given),-6.5%,·,·,·,·,·
CC/C=C(\C(=O)N[C@H]1C(=O)N2C(C(=O)OCOC(=O)C(C)(C)C)=C(COC(N)=O)CS[C@H]12)c1csc(N)n1,-0.7%,·,·,·,·,·
CCN(CC)C(=S)SC1=CCS(=O)(=O)C1,-0.3%,10.4,5.0%[57.1 µM],1.7%,-0.4%,-1.0%
Oc1c(Br)cc(C2N=C(c3ccccc3)NO2)cc1Br (stereo not given),-2.2%,-56.0*,-18.7%,5.4%,-5.1%,11.3%
CC(=O)Nc1ccc2sn(-c3ccccc3)c(=O)c2c1,-10.7%,-82.1*,1.7%,·,-6.2%,·
Cc1ncc2c(c1CNS(=O)(=O)N(C)C)CCN(C(=O)/C=C/c1ccccc1F)C2,-2.2%,·,·,·,·,·
CC(C)(C)NC(=S)N/N=C/c1cc(Br)c(O)c(Br)c1,1.1%,-90.6*,-8.1%,34.3%,-3.6%,16.8%
CCOc1ccccc1-c1c2cc(O)c(=O)cc-2oc2cc(O)c(O)cc12,-6.6%,-55.1*,89.1µM*,?,?,20µM*
CCOC(=O)C1=C(C)N(CCCCCC(=O)O)C(=O)NC1c1ccccc1Cl (stereo not given),-3.0%,0.3,1.2%,-1.2%,-4.5%,-0.3%
Cc1ccc(OCC(=O)Nc2cc(C(=O)O)cc(C(=O)O)c2)cc1C,-2.7%,-55.0*,79.4µM*,3.9%,-4.8%,-12.4%
O=C(COC(=O)/C=C/c1ccc(Cl)cc1Cl)Nc1cccc(S(=O)(=O)NC2=NCCC2)c1,-5.9%,-75.0*,-1.4%[11.6 µM],·,0.9%,·
COc1ccc(/C=C/C(=O)NCC2Cc3cc(Cl)cc(-c4ncccn4)c3O2)cc1 (stereo not given),-4.1%,·,·,·,·,·
CSc1nnc(CCNC(=O)/C=C/c2cccc(F)c2)n1-c1ccc(F)cc1,-4.1%,·,·,·,·,·
S=c1[nH]nc(-c2cc(-c3ccccc3)n[nH]2)n1/N=C/c1ccc(Cl)cc1,2.4%,-24.6,-16.5%[11.6 µM],?,-5.1%,14.1%
COc1ccc2[nH]c3c4c(ccc3c2c1)C(=O)C=CC4=O,-10.6%,-65.2*,-13.6%,33.2%,2.5%,-7.3%
C#CCOCCOCCOCCNc1nc(N2CCN(C(=O)CCCCCCCCCCNC(=O)Cn3cc(CCCCCN)nn3)CC2)nc(N2CCN(C(=O)CCCCCCCCCCNC(=O)Cn3cc(C[C@@H](C)O)nn3)CC2)n1,-6.3%,-64.9*,25.1µM*,?,9.2%,79.4µM*
COc1ccc(CN(Cc2ccccc2)C(=O)c2cccc(C#N)c2)cc1COc1ccc(NC(C)=O)cc1,·,·,·,17.9%,·,3.9%
S=c1[nH]nc(-c2ccncc2)n1/N=C/c1cn(-c2ccccc2)nc1-c1ccccc1,4.8%,-57.5*,-2.9%,-4.5%,4.1%,13.4%
N#Cc1c(-c2ccco2)cc(-c2ccc(F)cc2)nc1N,-7.2%,-63.9*,?,?,-3.4%,-6.8%
CCC1=NN2C(=N)/C(=C\c3ccc(OCCOc4ccc(NC(C)=O)cc4)cc3)C(=O)N=C2S1,-1.0%,-2.8,-6.9%,10.8%,-3.7%,4.1%
SMILES,Glioma ERSR ind,PI5P4K alpha inh,WRN inhibitor,Pin1 inh,PGK inhibitor,FEN1 inh
Cc1cc(C)c(SSc2nnnn2-c2ccccc2)c(C)c1,-1.9%,-80.4*,3.9%,·,4.2%,·
O=C1OC(NC(=O)c2ccccc2)C(n2cc(CO)nn2)=C1Cl (stereo not given),3.0%,?,50.1µM*,·,-1.9%,0.4%
S=C(NCCCN(Cc1ccc(Cl)c(Cl)c1)c1ccc(Br)cn1)NCCc1cnc[nH]1,·,·,·,-4.0%,·,·
Cc1ccc2nc(SCC(=O)N3CCC4(CC3)CC4C(=O)Nc3ccc(F)c(F)c3)[nH]c2c1 (stereo not given),4.4%,·,·,·,·,·
Nc1nnc2c(n1)[nH]c1ccccc12,1.6%,·,·,-6.2%,-6.2%,1.0%
Cc1cccc(C(=O)NC2CCN(C#N)CC2)c1,·,·,·,0.7%,·,·
COc1ccc(/C=N/Nc2ccc(C(=O)O)cc2)c(OC)c1OC,0.8%,-3.9,5.1%,0.4%,-7.0%,-0.5%
COc1ccccc1C1CN(CC(=O)NCC2OCCc3ccccc32)Cc2ccccc2O1 (stereo not given),-3.5%,·,·,·,·,·
O=C(Oc1ccc(-c2nnco2)cc1)c1ccco1,-1.5%,2.4,18.4%,2.2%,i,-16.5%
Cc1ccc(Cl)cc1NC(=O)CCNC(=O)N1CC(=O)Nc2ccccc21,-2.0%,-0.6,-0.1%,-10.8%,1.5%,-0.8%
Nc1c(Br)cc(Br)c2c1C(=O)c1c(cccc1S(=O)(=O)O)C2=O,-3.2%,-56.8*,?,?,-19.3%,?
O=C1c2ccccc2C(=O)N1c1cccc2ccncc12,·,·,·,4.7%,·,·
NS(=O)(=O)c1cccc(C(=O)NC2CCSc3ccccc32)c1 (stereo not given),0.3%,-3.5,-9.6%,0.1%,-0.4%,0.1%
CCCCn1c(/C=C/c2ccco2)nc2ccccc21,0.6%,-24.8,-33.6%,?,i,-0.8%
CC(C)(C)c1cc(O)c(C(C)(C)C)cc1O,39.8µM*!,·,·,·,·,·
CCC1Cc2c(nc(N)c3c(N)nc(N4CCCCC4)c(C#N)c23)O1 (stereo not given),-5.4%,6.4,-33.3%,6.3%,-7.7%,?
COC(=O)c1ccccc1-c1cc(C)cc2c1OC(CNC(=O)c1cnc(C)cn1)C2 (stereo not given),0.5%,·,·,·,·,·
O=C1C=CC(=O)N1c1ccc(OC(F)F)cc1,-13.4%,?,31.6µM*,-1.4%,-6.5%,-3.7%
O=C(Nc1ccccc1F)C1CCCN(S(=O)(=O)c2ccccc2)C1 (stereo not given),-3.3%,?,79.4µM*,-1.7%,-2.2%,-9.0%
Cc1cc(C)nc(N/N=C/c2ccccc2)n1,5.0%,·,8.1%,7.6%,-11.9%,-2.6%
O=[N+]([O-])c1cc(/C=N/n2c(-c3ccncc3)n[nH]c2=S)ccc1Cl,1.2%,?,?,?,-19.1%,50.1µM*
